These results are taken from PubChem BioAssay (Tox21).

Each structure is given as a SMILES string. Unmarked numbers belong to inactive results. Inconclusive results are not listed. Active and inactive are the calls of the source. Unless noted, the call rests on the fitted dose curve; in most records, active means well fitted curve in the direction sought with a large enough effect in the repeat runs; inconclusive means weak or mixed curves; inactive means flat fitted curve, though single readings scatter.

The nature of assay [1]: qHTS assay to test for compound auto fluorescence at 535 nm (green) in HEK293 cells (AID 720680).
Assay [2] in a line: qHTS assay to test for compound auto fluorescence at 460 nm (blue) in HEK293 cell free culture (AID 720681). The procedure, abridged: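 Blue fluorescence (Ex 405/Em 460 nm, triamterene-equivalent) was read immediately after pin transfer of compound or DMSO into medium (DMEM, 10% FBS) without cells.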
The nature of assay [3]: qHTS assay to test for compound auto fluorescence at 535 nm (green) in HEK293 cell free culture (AID 720682). The procedure, abridged: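 Green-label autofluorescence (485 nm excitation, 535 nm emission) measured on compound added to cell-free culture medium (DMEM, 10% FBS). Output is expressed relative to fluorescein.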
A short description of assay [4]: qHTS assay to test for compound auto fluorescence at 590 nm (red) in HEK293 cell free culture (AID 720683). The procedure, abridged: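 Red-channel autofluorescence of compounds in culture medium (DMEM, 10% FBS), no cells, measured at 540/590 nm. Rose Bengal sodium is the reference fluorophore for equivalence.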
Assay [5] is described as follows: qHTS assay to test for compound auto fluorescence at 590 nm (red) in HepG2 cell free culture (AID 720684). The method in brief: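 Steps: dispense MEM/10% FBS medium, no cells; pin compound or DMSO vehicle; read red channel, Ex/Em 540/590 nm. Output given as Rose Bengal sodium equivalents.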
Assay [6] in a line: qHTS assay to test for compound auto fluorescence at 460 nm (blue) in HepG2 cell free culture (AID 720685). The procedure, abridged: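 Compound (23 nL) or DMSO pinned into cell-free MEM with 10% FBS; blue fluorescence read at 405/460 nm excitation/emission, expressed as auto-fluorescence equivalency to triamterene.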
Assay [7] in a line: qHTS assay to test for compound auto fluorescence at 535 nm (green) in HepG2 cell free culture (AID 720686).
Assay [8] can be described thus: qHTS assay to test for compound auto fluorescence at 460 nm (blue) in HepG2 cells (AID 720687). The method in brief: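 Blue-channel autofluorescence (Ex/Em 405/460 nm, triamterene-equivalent) was measured after 1 hr compound exposure at 37 C, 5% CO2. Cells were HepG2, plated overnight at 37 C in MEM plus 10% FBS.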
The target in assay [9] is Glucocorticoid receptor (Homo sapiens) (UniProt P04150). As to the kind of experiment: qHTS assay to identify small molecule agonists of the glucocorticoid receptor (GR) signaling pathway (AID 720691; active means well fitted activation curve with a large enough effect in the signal ratio in the repeat runs, not every such curve was filed as active; the % refers to the signal ratio). The method in brief: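 GR-bla HeLa cells carrying a GRE-driven beta-lactamase reporter, exposed to compounds for 18 h at 37 C. Reporter activation read as fluorescence after 2 h with LiveBLAzer B/G FRET substrate at room temperature.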
Sequence of Glucocorticoid receptor (Homo sapiens) (P04150 whole entry, looked up): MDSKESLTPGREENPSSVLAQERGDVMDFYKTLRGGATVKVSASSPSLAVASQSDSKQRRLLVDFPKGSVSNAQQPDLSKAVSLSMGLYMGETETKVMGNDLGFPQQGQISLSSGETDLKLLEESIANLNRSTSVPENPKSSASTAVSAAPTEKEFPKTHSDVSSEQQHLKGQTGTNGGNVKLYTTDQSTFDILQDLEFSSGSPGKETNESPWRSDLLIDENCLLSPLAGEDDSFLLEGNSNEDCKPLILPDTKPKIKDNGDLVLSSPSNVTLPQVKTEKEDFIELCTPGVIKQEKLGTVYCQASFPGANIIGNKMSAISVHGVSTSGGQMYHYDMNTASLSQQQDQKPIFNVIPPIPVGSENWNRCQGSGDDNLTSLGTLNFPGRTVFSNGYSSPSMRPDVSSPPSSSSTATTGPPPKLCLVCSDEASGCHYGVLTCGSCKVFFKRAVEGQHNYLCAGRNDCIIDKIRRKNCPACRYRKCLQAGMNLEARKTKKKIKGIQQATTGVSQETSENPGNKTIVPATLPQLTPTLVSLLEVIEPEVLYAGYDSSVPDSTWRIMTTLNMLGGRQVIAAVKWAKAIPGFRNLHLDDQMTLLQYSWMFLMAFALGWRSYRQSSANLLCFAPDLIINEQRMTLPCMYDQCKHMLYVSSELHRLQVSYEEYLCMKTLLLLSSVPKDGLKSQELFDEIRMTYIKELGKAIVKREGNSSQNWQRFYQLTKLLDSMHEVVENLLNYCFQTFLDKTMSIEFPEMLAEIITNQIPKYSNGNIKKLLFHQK

The target is the same in assay [10]. The experiment in a line: qHTS assay to identify small molecule antagonists of the glucocorticoid receptor (GR) signaling pathway (AID 720692; active means well fitted inhibition curve with a large enough effect in the signal ratio in the repeat runs, not every such curve was filed as active; the % refers to the signal ratio; further: potency means the concentration at half of the fitted maximal effect). The method in brief:
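GR-bla HeLa cells carrying a GRE-driven beta-lactamase reporter received compound after 4 h plating, then dexamethasone (5 nM final). After 18 h at 37C, the FRET substrate was loaded for 2 h at room temperature and fluorescence read.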
On the % scale 0 is the no-effect control and ±100 the full control effect.

Turning to `C[C@H]1C[C@H]2[C@@H]3CCC4=CC(=O)C=C[C@]4(C)[C@H]3C(=O)C[C@]2(C)[C@@]1(O)C(=O)CO`, the call in assay [1], in assay [2], in assay [3], in assay [4], in assay [5] and in assay [6] was inactive. For the same compound, the call in assay [7] and in assay [8] was inactive. Further, in assay [9], the Potency result was “inactive”. For the same compound, the Potency in [10] is 2.13 µM (active).
Turning to `CN1CC(=O)N/C1=N/C(=O)Nc1cccc(Cl)c1`, the call in [1], in assay [2], in assay [3], in [4], in assay [5] and in [6] was inactive. The call in [7] and in [8] was inactive. Further, the Potency result in assay [9] and in [10] was “inactive” in each case.
Take `CCCCc1nc(Cl)c(CO)n1Cc1ccc(-c2ccccc2-c2nn[nH]n2)cc1`: the outcome in [1], in assay [2], in assay [3], in [4], in [5] and in assay [6] was inactive. Further, the result in assay [7] and in assay [8] was inactive. The Potency entry in assay [9] and in assay [10] was “inactive” in each case.
Take `COc1cc2c(cc1OC)-c1cc3ccc(OC)c(OC)c3c[n+]1CC2`: the compound was classed as inactive in assay [1], in assay [2], in assay [3], in assay [4], in assay [5] and in assay [6]. The compound was classed as inactive in assay [7] and in [8]. In addition, the Potency result in assay [9] and in assay [10] was “inactive” each time.
Consider `CC(C)COC(=O)c1ccc(N)cc1`, for which the call in assay [1], in [2], in assay [3], in assay [4], in assay [5] and in [6] was inactive. The outcome in assay [7] and in [8] was inactive. In addition, the Potency entry in [9] and in assay [10] was “inactive” in each case.
As for `CC(C)CCCO`, the compound was classed as inactive in assay [1], in assay [2], in assay [3], in assay [4], in assay [5] and in assay [6]. In addition, the call in assay [7] and in [8] was inactive. Further, the Potency entry in [9] and in assay [10] was “inactive” each time.
Regarding `c1ccc(Cc2ccccc2)cc1`, the compound was classed as inactive in assay [1], in [2], in [3], in [4], in [5] and in [6]. Also, the outcome in assay [7] and in [8] was inactive. Besides, the Potency entry in assay [9] and in assay [10] was “inactive” in each case.
As for `CC1(C)[C@@H]2CC[C@@]1(C)[C@H](O)C2`, the call in [1], in [2], in assay [3], in assay [4], in [5] and in assay [6] was inactive. The result in [7] and in assay [8] was inactive. Moreover, the Potency entry in [9] and in [10] was “inactive” in each case.
On to `C=C(C)C(=O)OCC1CCCO1` (centres undefined), for which the result in assay [1], in [2], in assay [3], in assay [4], in assay [5] and in [6] was inactive. The call in assay [7] and in assay [8] was inactive. The Potency result in assay [9] and in assay [10] was “inactive” throughout.
For the compound `C[C@H]1[C@H](NC(=O)/C(=N/OC(C)(C)C(=O)O)c2csc(N)n2)C(=O)N1S(=O)(=O)O` (stereo in doubt), in assay [1], the fluorescence, % of fluorescein is 0.0034% [at 18.6 µM]. For the same compound, the fluorescence, % of fluorescent control was 0.0562% [at 18.6 µM] in [2], 0.271% [at 18.6 µM] in assay [4], 0.104% [at 18.6 µM] in assay [6] and 0.0116% [at 18.6 µM] in assay [8]. Also, in [3], the activity change is 0.008% [at 18.6 µM]. The fluorescence, % of Rose Bengal in [5] is 0.467% [at 18.6 µM]. For the same compound, the fluorescence, % of fluorescein control in assay [7] was 0.102% [at 18.6 µM]. The Potency entry in [9] and in assay [10] was “inactive” throughout.
Turning to `O=C(CO)[C@@H](O)[C@H](O)[C@@H](O)CO`, the compound was called inactive in [1], in assay [2], in assay [3], in assay [4], in [5] and in assay [6]. In addition, the outcome in [7] and in assay [8] was inactive. For the same compound, the Potency entry in assay [9] and in assay [10] was “inactive” each time.
With `CCOC(=O)c1ccccc1`, the call in assay [1], in [2], in [3], in assay [4], in assay [5] and in assay [6] was inactive. The outcome in [7] and in assay [8] was inactive. In addition, the Potency entry in assay [9] and in [10] was “inactive” in each case.
On to `C=CCCC(=O)O`, for which the outcome in assay [1], in [2], in assay [3], in [4], in assay [5] and in [6] was inactive. Besides, the outcome in assay [7] and in [8] was inactive. The Potency result in assay [9] and in assay [10] was “inactive” in each case.
For `CC(=O)N1C[C@H](O)C[C@H]1C(=O)O`, the outcome in assay [1], in assay [2], in [3], in assay [4], in assay [5] and in assay [6] was inactive. Moreover, the result in assay [7] and in [8] was inactive. In addition, the Potency result in [9] and in assay [10] was “inactive” throughout.
As for `C[N+]1(CC2COC(c3ccccc3)(c3ccccc3)O2)CCCCC1` (centres undefined), the call in [1], in [2], in assay [3], in [4], in assay [5] and in assay [6] was inactive. Moreover, the compound was called inactive in assay [7] and in assay [8]. In addition, in [10], the Potency result is “inactive”.
Turning to `CCCCCCCCCCCCSC`, the outcome in [1], in [2], in assay [3], in [4], in assay [5] and in [6] was inactive. In addition, the compound was called inactive in assay [7] and in assay [8]. Besides, the Potency result in [9] and in assay [10] was “inactive” each time.
With `CC/C=C\CCOC(C)OCC` (centres undefined), the result in assay [1], in assay [2], in assay [3], in [4], in assay [5] and in assay [6] was inactive. Moreover, the compound was called inactive in assay [7] and in assay [8]. Further, the Potency result in assay [9] and in assay [10] was “inactive” each time.
On to `Cc1ccnc(NS(=O)(=O)c2ccc(N)cc2)n1`, for which, in [1], the fluorescence, % of fluorescein is -0.0062% [at 18.6 µM]. Further, the fluorescence, % of fluorescent control was -0.0731% [at 18.6 µM] in assay [2], -0.145% [at 18.6 µM] in assay [4], 0.0941% [at 18.6 µM] in assay [6] and -0.0164% [at 18.6 µM] in [8]. Also, the activity change in [3] was 0.0378% [at 18.6 µM]. For the same compound, in assay [5], the fluorescence, % of Rose Bengal was 0.0665% [at 18.6 µM]. In [7], the fluorescence, % of fluorescein control is 0.0314% [at 18.6 µM]. Moreover, the Potency result in [9] and in assay [10] was “inactive” throughout.
